Results filed as inconclusive are left out. Where a call stands in place of a potency, no number is given. Unmarked numbers belong to inactive results. Active and inactive are the calls of the source. Calls come from the whole dose curve; as a rule, active = well fitted cell-killing curve with a large enough effect; inconclusive = small, poorly fitted or top-dose-only effect, or effect the other way; inactive = flat fitted curve, though single readings scatter.
system: Es-2; experiment: Primary qHTS to identify gynecologic anti-cancer compounds using libraries of approved drugs and bioactive compounds (AID 1345084); details: Gynecologic cancer cell panel viability, ATPlite luminescence, 48 h; series mostly up to 57.5 µM; note: nearly all actives have a fitted effect of over 55% in size
Method in brief: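 Cells, 1,000 per well, were allowed to settle for 16 h at 37 C before compound addition. Five concentrations were tested for 48 h, and viability was read by ATPlite luminescence after 15 min at room temperature.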
Potency is the fitted concentration of half-maximal effect.

| Compound | Potency | activity change, negative = cytotoxicity |
| --- | --- | --- |
| CC(=O)C12OC(C)(C)OC1CC1C3CCC4=CC(=O)C=CC4(C)C3(F)C(O)CC12C (centres undefined) | inactive |  |
| COC(=O)C1=CO[C@@H](O[C@@H]2O[C@H](CO[C@@H]3O[C@H](COC(=O)/C=C/c4cc(OC)c(O)c(OC)c4)[C@@H](O)[C@H](O)[C@H]3O)[C@@H](O)[C@H](O)[C@H]2O)[C@@H]2C(CO)=CC[C@H]12 | inactive |  |
| CC1=C2C3OC(=O)C(C)C3(O)CCC2(C)CCC1O (centres undefined) | inactive |  |
| COc1ccccc1Oc1ccc(N(Cc2cccnc2)S(=O)(=O)CC(F)(F)F)cc1 | inactive |  |
| O=C(/C=C/c1ccc(O)cc1)N[C@@H](Cc1ccc(O)cc1)C(=O)O | inactive |  |
| CC1=C(C)C(=O)OC(C(C)C2CCC3C4C5OC5C5(O)CC(OC6OC(CO)C(OC7OC(C)C(O)C(O)C7O)C(O)C6O)CC(O)C5(C)C4CCC23C)C1 (centres undefined) | inactive |  |
| C=C[C@H]1CN2CC[C@H]1C[C@@H]2C(O)c1ccnc2ccc(OC)cc12 (some centres undefined) | inactive |  |
| C=C[C@H]1C(O[C@@H]2O[C@H](CO)[C@@H](O)[C@H](O)[C@H]2O)OC=C2C(=O)N3CCc4c([nH]c5ccccc45)C3CC21 (some centres undefined) | inactive |  |
| O=C(O)/C=C/c1ccc(O)c(O[C@@H]2O[C@H](CO)[C@@H](O)[C@H](O)[C@H]2O)c1 | inactive |  |
| C=C(C(=O)O)C1CC(O)C2(C)CCCC(=C)C2C1 (centres undefined) | inactive |  |
| CC1CCC2(C(=O)O)CCC3(C)C(=CCC4C5(C)CCC(OC(=O)/C=C/c6ccccc6)C(C)(C)C5CCC43C)C2C1C (centres undefined) | inactive |  |
| C=C[C@H]1[C@H](O[C@@H]2O[C@H](CO)[C@@H](O)[C@H](O)[C@H]2O)OC=C(C(=O)OC)[C@H]1CC(=O)O | inactive |  |
| CNC12CC3C[C@@](C)(C1)C[C@](C)(C3)C2 | inactive |  |
| COc1cccc2cc3c(c(O[C@@H]4O[C@H](CO[C@@H]5O[C@H](CO)[C@@H](O)[C@H](O)[C@H]5O)[C@@H](O)[C@H](O)[C@H]4O)c12)C(C)OC3=O (some centres undefined) | inactive |  |
| C/C(=C\CC[C@@H](C)[C@H]1CC(O)[C@@]2(C)C3CC[C@H]4C(C)(C)[C@@H](OC5OCC(O)C(O)C5OC5OC(CO)C(O)C(O)C5O)CC[C@@]45C[C@@]35CC(O)[C@]12C)C(=O)O (some centres undefined) | inactive |  |
| Cc1ccc(NC(=O)C(=O)NC2CC(C)(C)NC(C)(C)C2)cc1 | inactive |  |
| C=CC(C)(C)C12C=C(OC)C(=O)N3C(C(C)C)C(=O)NC31N(OC)c1ccccc12 (centres undefined) | inactive |  |
| O=S(=O)(NC1CCC(c2cc(F)ccc2F)(S(=O)(=O)c2ccc(Cl)cc2)CC1)C(F)(F)F (centres undefined) | inactive |  |
| CC(C)=CCC[C@](C)(O[C@@H]1O[C@H](CO)[C@@H](O)[C@H](O)[C@H]1O)[C@H]1CC[C@]2(C)[C@@H]1[C@H](O)CC1[C@@]3(C)CC[C@H](O)C(C)(C)C3[C@@H](O[C@@H]3O[C@H](CO)[C@@H](O)[C@H](O)[C@H]3O[C@@H]3OC[C@@H](O)[C@H](O)[C@H]3O)C[C@]12C (some centres undefined) |  | 3.44% [at 11.6 µM] |
| CC(=O)OC1CC2(C)C3=CCC4(C)C5C(O)C(O)C(C(C)C)C5(C)CCC4(C)C3CCC2C(C)(C)C1OC1OC(CO)C(O)C(O)C1O (centres undefined) | inactive |  |

| Compound | Potency | activity change, negative = cytotoxicity |
| --- | --- | --- |
| CC1(C)CCCC2(C)C1CC(=O)C13CC(CCC12)C(O)(CO)C3 (centres undefined) | 4.47 µM (active) |  |
| CC1=CC(=O)C2(OC3OC(C)C(O)C(OC(=O)/C=C/c4ccccc4)C3O)C=COC(OC3OC(CO)C(O)C(O)C3O)C12 (centres undefined) | inactive |  |
| C=C(CO)C12OC1C1(C)C(=CC2=O)C(O)C(O)CC1C (centres undefined) | inactive |  |
| O=C(CCc1ccccc1)N1CCC(O)(Cn2cnc3cc(Cl)ccc3c2=O)CC1 | inactive |  |
| C=CC(C)(O)CC[C@H]1C(=C)CCC2[C@](C)(C(=O)O)CCC[C@@]21C (some centres undefined) | inactive |  |
| C=C1[C@H](OC(C)=O)[C@H]2[C@@H](OC(C)=O)[C@](C)(OC(C)=O)C[C@]2(OC(C)=O)C(=O)[C@H](C)/C=C/C(C)(C)C(=O)[C@H](OC(=O)C(C)CC)[C@H]1OC(C)=O (some centres undefined) | inactive |  |
| C=C(C(=O)O)C1CCC2(C)CCC(O)C(C)(O)C2C1 (centres undefined) | inactive |  |
| C[C@@H]1O[C@@H](OC[C@H]2O[C@@H](OC(CCCCc3ccc(O)cc3)CCc3ccc(O)cc3)[C@H](O)[C@@H](O)[C@@H]2O)[C@H](O)[C@H](O)[C@H]1O (some centres undefined) | inactive |  |
| COC(=O)c1ccc(OC(CO)C(O)c2ccc(O)c(OC)c2)c(OC)c1 (centres undefined) | inactive |  |
| C/C1=C\C[C@]2(C)C(=O)C(O)=C([C@H](C)CO)[C@H]2C/C=C(\C)[C@@H](O)CC/C(C)=C/CC1 | inactive |  |
| C=C(C)C1CCC2(C(=O)O)CCC3(C(=O)O)C(CCC4C5(C)CCC(O)C(C)(C(=O)O)C5CCC43C)C12 (centres undefined) | inactive |  |
| O=C(Nc1ccccc1-c1cn2c(CN3CCNCC3)csc2n1)c1ccc2ccccc2n1 | inactive |  |
| COc1c2c(c(CO)c3c1C(=O)OC3)OC1(C)CCC3(O)C(C)(C)OC(=O)CCC3(C)C1C2 (centres undefined) | inactive |  |
| CC(C)C(N)C(=O)OCCOCn1cnc2c(=O)[nH]c(N)nc21 (centres undefined) | inactive |  |
| O=C(Nc1ccc(S(=O)(=O)Nc2nccs2)cc1)C(c1ccccc1)c1ccccc1 | inactive |  |
| CN=C(N)NCCCCC/C=C(/C)CC(C)C1OC(=O)C(C)C(O)/C=C/C(C)C(O)CC(O)C(C)C(O)CCC(C)C(O)CC2(O)OC(CC(OC(=O)CC(=O)O)CC(O)CC(O)C(C)C(O)/C(C)=C/CCC1C)CC(O)C2O (centres undefined) |  | 0.226% [at 11.6 µM] |
| CCOCCn1nc(CC)c2nc(N3CCC(C(=O)O)CC3)nc(Nc3cc(C)ccn3)c21 | inactive |  |
| CC1OC(OC2C(CO)OC(OCC3OC(OC(=O)C45CCC(C)(C)CC4C4=CCC6C7(C)CCC(OC8OC(CO)C(O)C(OC9OC(CO)C(O)C(O)C9O)C8O)C(C)(C)C7CCC6(C)C4(C)CC5)C(O)C(O)C3O)C(O)C2O)C(O)C(O)C1OC1OC(CO)C(O)C(O)C1O (centres undefined) |  | 5.26% [at 6.55 µM] |
| O=c1[nH]ccc2cc(OC3CCNCC3)ccc12 | inactive |  |

— PubChem BioAssay (NCATS)
